From PubChem BioAssay
Calls of active or inactive are those of the source.

Columns and labels:
[1] = small molecules captured by biotinylated probe aFSTL3 – biochemical, small-molecule microarray, fluorescence 635/667, stem cell growth factor project, primary screen (AID 1064); settings: higher = more signal;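 further: measures binding of the biotinylated anti-FSTL3 antibody to printed compounds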
[2] = binders from COS7 lysate, DM2A8 probe, primary screen, torsin A project, cell lysate, small-molecule microarray, fluorescence 635/667 (AID 1065); settings: higher = more signal, COS7 lysate expressing mutant human TOR1A
[3] = small molecules captured by biotinylated probe aFGF2 – biochemical, small-molecule microarray, fluorescence 635/667, stem cell growth factor project, primary screen (AID 1067); settings: higher = more signal;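 further: measures binding of biotinylated aFGF2 protein to printed compounds on slides; z-score merges feature fluorescence and signal-to-noise across triplicate slides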
[4] = small molecules captured by biotinylated probe aFGF10 – biochemical, small-molecule microarray, fluorescence 635/667, stem cell growth factor project, primary screen (AID 1071); settings: higher = more signal;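 further: score merges 667 nm spot intensity and signal to noise from triplicate slides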
[5] = target: Neurogenic locus notch homolog protein 2 (Homo sapiens) (UniProt Q04721); assay: small molecules binding Notch2 protein – biochemical, small-molecule microarray, 635 nm fluorescence, stem cell growth factors, primary screen (AID 1073); settings: higher = more signal
Sequence of Neurogenic locus notch homolog protein 2 (Homo sapiens) (Q04721 whole entry, looked up, canonical isoform): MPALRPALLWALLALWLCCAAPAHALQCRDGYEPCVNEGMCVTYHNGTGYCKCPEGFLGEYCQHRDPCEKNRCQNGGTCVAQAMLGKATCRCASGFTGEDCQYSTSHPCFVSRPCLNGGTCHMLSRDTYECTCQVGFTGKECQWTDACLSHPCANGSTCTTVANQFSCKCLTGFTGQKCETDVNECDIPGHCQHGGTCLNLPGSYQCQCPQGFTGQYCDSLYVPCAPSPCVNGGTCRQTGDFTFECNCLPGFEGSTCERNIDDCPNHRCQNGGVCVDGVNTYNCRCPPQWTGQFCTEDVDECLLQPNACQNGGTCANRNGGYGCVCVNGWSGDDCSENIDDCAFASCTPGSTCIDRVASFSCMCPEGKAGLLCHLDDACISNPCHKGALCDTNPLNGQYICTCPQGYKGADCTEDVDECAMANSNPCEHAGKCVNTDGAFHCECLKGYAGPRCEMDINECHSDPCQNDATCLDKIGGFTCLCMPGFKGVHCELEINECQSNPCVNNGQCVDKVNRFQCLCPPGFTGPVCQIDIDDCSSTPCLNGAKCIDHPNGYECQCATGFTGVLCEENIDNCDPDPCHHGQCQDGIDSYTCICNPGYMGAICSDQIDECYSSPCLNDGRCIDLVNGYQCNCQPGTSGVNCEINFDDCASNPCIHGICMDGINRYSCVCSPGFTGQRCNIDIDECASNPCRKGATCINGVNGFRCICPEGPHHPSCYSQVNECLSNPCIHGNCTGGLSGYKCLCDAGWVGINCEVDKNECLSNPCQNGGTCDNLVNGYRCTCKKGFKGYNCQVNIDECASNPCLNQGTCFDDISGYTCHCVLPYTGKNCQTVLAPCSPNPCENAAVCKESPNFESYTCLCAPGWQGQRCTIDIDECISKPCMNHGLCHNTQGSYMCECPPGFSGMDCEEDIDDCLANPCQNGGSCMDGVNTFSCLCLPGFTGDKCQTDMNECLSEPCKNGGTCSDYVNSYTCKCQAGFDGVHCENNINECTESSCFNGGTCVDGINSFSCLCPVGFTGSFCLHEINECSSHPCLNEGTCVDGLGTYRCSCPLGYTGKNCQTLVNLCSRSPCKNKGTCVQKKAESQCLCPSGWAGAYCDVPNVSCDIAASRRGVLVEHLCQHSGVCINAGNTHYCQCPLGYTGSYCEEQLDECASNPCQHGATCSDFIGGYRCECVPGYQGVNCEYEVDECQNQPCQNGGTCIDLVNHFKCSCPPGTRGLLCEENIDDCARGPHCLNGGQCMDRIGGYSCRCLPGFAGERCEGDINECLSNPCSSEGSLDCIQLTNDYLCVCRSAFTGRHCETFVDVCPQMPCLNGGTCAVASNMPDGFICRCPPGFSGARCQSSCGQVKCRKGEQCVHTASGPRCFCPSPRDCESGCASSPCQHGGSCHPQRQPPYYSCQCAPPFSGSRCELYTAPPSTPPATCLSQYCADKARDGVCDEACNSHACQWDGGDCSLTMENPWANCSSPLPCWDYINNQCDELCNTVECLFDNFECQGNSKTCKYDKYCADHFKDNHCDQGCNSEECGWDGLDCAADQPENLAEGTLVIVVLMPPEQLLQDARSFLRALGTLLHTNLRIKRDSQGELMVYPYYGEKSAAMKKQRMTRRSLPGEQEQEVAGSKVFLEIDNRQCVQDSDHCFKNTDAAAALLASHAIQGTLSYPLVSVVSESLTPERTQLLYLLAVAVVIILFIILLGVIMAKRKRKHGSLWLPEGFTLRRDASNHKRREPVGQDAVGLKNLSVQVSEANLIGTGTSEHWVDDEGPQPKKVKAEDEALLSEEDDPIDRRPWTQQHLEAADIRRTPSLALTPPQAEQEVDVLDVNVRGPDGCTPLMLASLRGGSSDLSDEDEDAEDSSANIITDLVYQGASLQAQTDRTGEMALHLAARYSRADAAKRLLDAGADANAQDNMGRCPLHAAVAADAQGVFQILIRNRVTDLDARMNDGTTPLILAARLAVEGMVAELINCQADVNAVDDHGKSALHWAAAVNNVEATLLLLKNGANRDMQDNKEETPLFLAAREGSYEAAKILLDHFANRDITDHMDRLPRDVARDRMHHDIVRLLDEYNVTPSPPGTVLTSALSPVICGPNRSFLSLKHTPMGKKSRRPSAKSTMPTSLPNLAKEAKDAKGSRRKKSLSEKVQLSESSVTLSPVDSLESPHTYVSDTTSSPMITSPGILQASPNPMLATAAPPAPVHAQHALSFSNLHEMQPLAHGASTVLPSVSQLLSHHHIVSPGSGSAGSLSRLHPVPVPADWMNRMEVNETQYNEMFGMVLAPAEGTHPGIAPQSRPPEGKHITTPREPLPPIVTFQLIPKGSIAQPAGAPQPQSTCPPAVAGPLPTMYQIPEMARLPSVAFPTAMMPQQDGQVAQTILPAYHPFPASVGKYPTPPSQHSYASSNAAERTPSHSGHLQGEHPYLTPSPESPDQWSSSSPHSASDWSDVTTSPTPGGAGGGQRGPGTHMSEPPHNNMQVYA

[6] = target: Pro-neuregulin-1, membrane-bound isoform (Homo sapiens) (UniProt Q02297); assay: small molecules binding neuregulin-1 protein – biochemical, small-molecule microarray, fluorescence 635/667, psychiatric disease protein project, primary screen (AID 1075); settings: NRG1 binding, 635 nm fluorescence, higher = more signal;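 further: score combines 667 nm spot fluorescence with signal to noise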
Sequence of Pro-neuregulin-1, membrane-bound isoform (Homo sapiens) (Q02297 whole entry, looked up, the tested form may be a part, canonical isoform): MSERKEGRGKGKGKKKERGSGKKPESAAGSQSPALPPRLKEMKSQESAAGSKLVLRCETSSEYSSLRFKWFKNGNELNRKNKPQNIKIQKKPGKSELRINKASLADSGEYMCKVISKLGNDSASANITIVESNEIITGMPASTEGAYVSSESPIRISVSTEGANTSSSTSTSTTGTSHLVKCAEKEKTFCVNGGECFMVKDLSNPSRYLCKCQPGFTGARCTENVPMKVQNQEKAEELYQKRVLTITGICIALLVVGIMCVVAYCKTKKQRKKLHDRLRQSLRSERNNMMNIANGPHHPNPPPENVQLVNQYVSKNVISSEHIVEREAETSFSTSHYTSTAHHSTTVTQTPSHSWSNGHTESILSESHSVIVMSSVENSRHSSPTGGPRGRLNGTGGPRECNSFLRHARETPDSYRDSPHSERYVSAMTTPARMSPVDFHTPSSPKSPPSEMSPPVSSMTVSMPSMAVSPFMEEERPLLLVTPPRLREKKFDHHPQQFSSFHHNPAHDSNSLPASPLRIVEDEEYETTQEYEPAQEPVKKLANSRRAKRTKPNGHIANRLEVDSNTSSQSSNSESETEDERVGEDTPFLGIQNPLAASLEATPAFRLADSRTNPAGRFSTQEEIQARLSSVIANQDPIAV

[7] = test system: Neuregulin-1 EGF-like domain; assay: small molecules binding NRG1 EGF domain – biochemical, small-molecule microarray, 635 nm fluorescence, primary screen (AID 1081); settings: higher = more signal;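 further: binding of the protein to compounds printed on small-molecule microarray slides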
[8] = FRG1 expression reporter modulators in myotubes – cell-based, C2C12 myotubes, firefly/Renilla luciferase, luminescence, FRG1 inhibition for FSHD, primary screen (AID 1084); settings: FRG1 promoter luciferase, higher = more signal, called active from +8 up or from −8 down
[9] = small molecules captured by biotinylated probe aFST – biochemical, small-molecule microarray, fluorescence 635/667, stem cell growth factor project, primary screen (AID 1086); settings: higher = more signal;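 further: score merges 667 nm fluorescence with signal-to-noise of each printed compound spot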
[10] = binders of probe aHhip on microarray, primary screen, stem cell growth factor project, biochemical, small-molecule microarray, fluorescence 635/667 (AID 1087); settings: higher = more signal;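 further: score merges spot fluorescence at 667nm with spot signal to noise ratio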
[11] = test system: PRMT1 (protein arginine N-methyltransferase 1); assay: small molecules binding arginine methyltransferase PRMT1 – biochemical, small-molecule microarray, 635 nm fluorescence, primary screen (AID 1088); settings: higher = more signal;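 further: binding of Prmt1 protein to compounds spotted on small-molecule microarray slides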
[12] = growth effects on S. cerevisiae YJM789 – YJM789 clinical isolate, OD600, 24 h, basal, primary screen (AID 1089); settings: higher = more signal, called active from +8 up or from −8 down;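 further: growth of clinical yeast isolate S. cerevisiae YJM 789 seeded 1000 cells per well; test concentration not given here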
[13] = S. pombe growth modifiers, basal conditions – strain 972, OD600, 24 h, no modulator, primary screen (AID 1090);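 further: basal condition with compound alone and no growth modifier present; test concentration not given here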; settings: S. pombe 972 growth, higher = more signal, called active from +8 up or from −8 down
[14] = budding yeast growth modifiers under rapamycin – strain BY4716, OD600, 96 h, primary screen (AID 1091); further: test concentration not given here; settings: S. cerevisiae BY4716 + rapamycin, higher = more signal, called active from +8 up or from −8 down
[15] = target: Torsin-1A-interacting protein 2 (Homo sapiens) (UniProt Q8NFQ8); assay: small molecules binding lysate-expressed LULL1 – cell lysate, human LULL1 lysate, 635/667 nm fluorescence, primary screen (AID 1092); settings: small-molecule microarray, hLULL1 lysate binding, 635 nm fluorescence; higher = more signal;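 further: probe is lysate of COS7 cells overexpressing human LULL1; score merges per-feature 667 nm fluorescence with signal-to-noise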
Sequence of Torsin-1A-interacting protein 2 (Homo sapiens) (Q8NFQ8 whole entry, looked up): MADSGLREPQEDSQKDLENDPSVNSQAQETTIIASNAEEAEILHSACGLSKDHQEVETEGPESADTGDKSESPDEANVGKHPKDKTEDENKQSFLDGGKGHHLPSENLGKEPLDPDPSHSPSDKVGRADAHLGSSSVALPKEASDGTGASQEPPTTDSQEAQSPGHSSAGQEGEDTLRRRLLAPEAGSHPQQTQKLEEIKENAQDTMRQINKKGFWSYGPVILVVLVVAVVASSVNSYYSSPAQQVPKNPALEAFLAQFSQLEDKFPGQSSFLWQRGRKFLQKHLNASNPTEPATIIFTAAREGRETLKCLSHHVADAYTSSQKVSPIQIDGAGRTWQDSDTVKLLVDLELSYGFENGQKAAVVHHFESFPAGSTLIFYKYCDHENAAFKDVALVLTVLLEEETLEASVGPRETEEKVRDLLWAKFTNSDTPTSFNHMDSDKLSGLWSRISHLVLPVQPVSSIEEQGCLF

[16] = optical density change of DRC41 E. coli – strain DRC41, OD650, 24 h, E. coli filamentation project, primary screen (AID 1093);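 further: MC1000 strain lacking acrAB efflux and sulA so SOS filamentation is blocked; test concentration not given here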; settings: E. coli DRC41 growth, higher = more signal, called active from +8 up or from −8 down
[17] = probe aLefty2 binding to arrayed compounds – biochemical, biotinylated probe, 635/667 nm fluorescence, primary screen (AID 1094); settings: small-molecule microarray, higher = more signal;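 further: score merges spot fluorescence near 667 nm with spot signal-to-noise ratio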
[18] = test system: Noggin (protein binding on small-molecule microarray); assay: small molecules binding Noggin protein – biochemical, 635/667 nm fluorescence, primary screen (AID 1095); settings: 635 nm fluorescence, higher = more signal;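 further: score merges 667 nm feature fluorescence with signal to noise over triplicate slides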
[19] = target: Neurogenic locus notch homolog protein 3 (Homo sapiens) (UniProt Q9UM47); assay: small molecules binding NOTCH3 protein – biochemical, 635/667 nm fluorescence, primary screen (AID 1096); settings: small-molecule microarray, 635 nm fluorescence, higher = more signal
[20] = probe aEGFR binding to arrayed compounds – biochemical, biotinylated probe, 635/667 nm fluorescence, primary screen (AID 1097); settings: small-molecule microarray, higher = more signal;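 further: probe is a biotinylated anti-EGFR antibody binding compounds printed on slides; score combines fluorescence near 667 nm and signal to noise of each spot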

Structure (SMILES) | composite z-score [1] | composite z-score [2] | composite z-score [3] | composite z-score [4] | composite z-score [5] | composite z-score [6] | composite z-score [7] | z-score [8] | composite z-score [9] | composite z-score [10] | composite z-score [11] | z-score [12] | z-score [13] | z-score [14] | composite z-score [15] | z-score [16] | composite z-score [17] | composite z-score [18] | composite z-score [19] | composite z-score [20]
Cc1ccc(S[C@]2(C(=O)NCCCN(C)C)CC(=O)N(C3CCCCC3)[C@@H]2c2ccc(CO)cc2)cc1 | 0.655 | -1.19 | -0.0885 | -0.418 | -0.503 | 1.43 | 0.98 | -0.404 (inactive) | -0.249 | -0.132 | -0.0316 | -0.96 (inactive) | -2.22 (inactive) | -0.655 (inactive) | 0.555 | 0.457 (inactive) | 0.0321 | -0.561 | -0.662 | -0.106
CC(C)(C)N1CC=CC23O[C@@H]4C=CCOC(=O)[C@@H]4[C@H]2C(=O)N(CCCCCCO)[C@@H]3C1=O (stereo not given in full) | 0.0157 | -0.511 | -0.178 | -0.447 | -0.947 | -0.574 | 1.36 | 0.212 (inactive) | -0.867 | -0.284 | -0.911 | -1.54 (inactive) | -1.27 (inactive) | -0.369 (inactive) | 1.39 | -0.351 (inactive) | -0.101 | -1.27 | -0.729 | -0.163
CC=CC(O)C1C=CC2C(=O)N(c3ccccc3)C(=O)C2N1Nc1ccccc1F (stereo not given) | 0.968 | 0.0233 | 0.384 | 0.547 | 0.264 | 0.82 | 1.36 | 0.584 (inactive) | 1.07 | 0.0001 | 0.841 | -0.0071 (inactive) | 1.4 (inactive) | 0.741 (inactive) | 3.08 | -0.463 (inactive) | 0.535 | -0.592 | -0.411 | 0.312
CN(C)CCCCNC(=O)[C@@H]1C[C@@H]2C(=O)N[C@@H](Cc3ccccc3)C(=O)N2[C@@H]1c1cccc(OCCO)c1 | -0.185 | 0.971 | 0.0281 | 0.645 | -0.729 | 0.382 | 0.905 | 3.35 (inactive) | 0.218 | 0.0524 | 1.55 | -5.59 (inactive) | -1.63 (inactive) | -1.09 (inactive) | 1.5 | 2.67 (inactive) | -0.125 | 1.45 | 1.06 | -0.131
O=C1NC(=O)C2C1C=CC(C(O)CCc1ccccc1)N2Nc1ccc(Cl)cc1Cl (stereo not given) | 1.18 | 1.42 | 0.153 | 0.229 | 1.39 | 1.34 | 1.1 | 1.19 (inactive) | 1.55 | 0.011 | 0.23 | -0.455 (inactive) | -2.05 (inactive) | 0.0242 (inactive) | 2.73 | -0.748 (inactive) | 0.379 | -0.839 | -0.0822 | 0.0122
C=CCOC(=O)[C@H]1[C@@H]2C(=O)O[C@@H](c3ccccc3)[C@@H](c3ccccc3)N2[C@@H](c2ccc(OCCOC(=O)[C@@H]3C[C@@H]4C(=O)N[C@@H](CCCCNC(C)=O)C(=O)N4[C@@H]3c3ccc(O)cc3)cc2)[C@]12C(=O)Nc1ccc(I)cc12 | -0.0041 | 0.689 | -0.0466 | 0.892 | 1.43 | 1.23 | 1.37 | -0.553 (inactive) | 0.257 | -0.323 | 1.52 | 1.29 (inactive) | 0.145 (inactive) | 4.21 (inactive) | 1.88 | -0.289 (inactive) | 0.0594 | 1.19 | 0.981 | 0.117
COCCOC(=O)N1C(=O)[C@@]2(c3cc(C#CCC(C(=O)OC)C(=O)OC)ccc31)[C@H](C(=O)N1CCc3cc(OC)c(OC)cc3C1)[C@H]1C(=O)O[C@H](c3ccccc3)[C@H](c3ccccc3)N1[C@@H]2c1ccc(OCCO)cc1 | -0.63 | 0.527 | -0.0099 | 0.411 | 1.31 | 1.07 | 1.31 | 1.08 (inactive) | 0.479 | 0.0749 | 1.54 | 1.94 (inactive) | 0.667 (inactive) | 4.23 (inactive) | 2.73 | -0.402 (inactive) | -0.0259 | 1.4 | 1.08 | 0.0961
CN(C)C(=O)[C@@]1(CCS(=O)(=O)c2ccccc2)N=C(c2ccc(OCCCO)cc2)O[C@H]1c1ccccc1 | -0.0356 | 0.79 | 0.163 | 0.746 | 1.35 | 2.13 | 1.34 | -0.522 (inactive) | 1.52 | 0.0401 | 1.07 | -0.308 (inactive) | -0.255 (inactive) | 0.117 (inactive) | 3.51 | -0.16 (inactive) | 0.0932 | -0.135 | 1.08 | -0.0215
C=C(/C(=C/C[C@H](OC(=O)c1ccncc1)c1ccc(CO)o1)c1cc(C(=O)OC)ccc1OC)C(C)C | -0.259 | 0.816 | -0.0097 | 1.08 | 0.238 | 0.928 | 1.23 | -0.918 (inactive) | 0.201 | 0.113 | 1.44 | -0.0096 (inactive) | -0.515 (inactive) | -0.38 (inactive) | 1.6 | 0.425 (inactive) | -0.116 | 0.424 | 1.02 | -0.0902
CCOC(=O)C[C@H]1[C@H](OC(=O)Cc2ccc3c(c2)OCO3)[C@@H](NC(=O)Cc2ccc(OC)cc2)c2cc(OCCCO)ccc2N1C(=O)c1ccc2ccccc2n1 | -0.362 | 0.401 | -0.104 | 0.466 | 0.255 | 0.371 | 0.752 | -3.56 (inactive) | 0.103 | -0.274 | 0.317 | -2.05 (inactive) | -1.34 (inactive) | 0.758 (inactive) | 0.708 | 2.08 (inactive) | -0.137 | 0.14 | 0.32 | -0.146
